Inconclusive results are not listed. Active and inactive are the calls of the source. Calls follow the shape of the dose curve; as a rule, active = well fitted cell-killing curve with a large enough effect; inconclusive = small, poorly fitted or top-dose-only effect; inactive = flat fitted curve, though single readings scatter.
experiment: Cell Viability - LYMP2-012 (AID 982); settings: LYMP2-012 lymphoblastoid cell viability qHTS; series mostly up to 92.2 µM; activity change, negative = cytotoxicity: at the top concentration;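 also: cellular ATP by luciferase luminescence where a drop means cytotoxicity; cells exposed to compound for one day before reading; 0% = DMSO only and full loss = 92 µM tetraoctylammonium bromide; nearly all actives have a fitted effect of over 55% in size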

SMILES	activity change, negative = cytotoxicity
CC(C#N)CCC#N (stereo unspecified)	-1.61% (inactive)
Nc1cc(Cl)ccc1Cl	-6.78% (inactive)
Nc1cccc(Cl)c1	-0.911% (inactive)
ClCc1ccccc1	-3.03% (inactive)
CCC/C=N/O	-5.54% (inactive)
COc1c(C(C)(C)C)cc([N+](=O)[O-])c(C)c1[N+](=O)[O-]	-3.42% (inactive)
O=S(=O)(Cl)c1ccccc1	-17.2% (inactive)
C=CCOCC1CO1 (stereo unspecified)	7.98% (inactive)
c1ccoc1	0.713% (inactive)
Clc1ccccc1	-10.8% (inactive)
ClC(Cl)(Cl)C(Cl)(Cl)Cl	-1.6% (inactive)
CCOC(=O)C1OC1(C)c1ccccc1 (stereo unspecified)	-10.5% (inactive)
C/C=C/CC#N	5.31% (inactive)
ClC(Cl)C(Cl)Cl	-4.19% (inactive)
C=CCCl	3.54% (inactive)
Oc1c(Cl)cccc1Cl	5.12% (inactive)
Brc1cccc(-c2ccccc2)c1	8.15% (inactive)
C=CCO	-0.22% (inactive)
OCCCCO	-6.59% (inactive)
Nn1cnnc1	-8% (inactive)

SMILES	activity change, negative = cytotoxicity
BrCCc1ccccc1	5.06% (inactive)
Cc1ccccc1[N+](=O)[O-]	-3.43% (inactive)
CCCCOC(=O)c1ccccc1N	2.13% (inactive)
Clc1cc(Cl)c(Cl)c(Cl)c1	4.61% (inactive)
Cc1ccc(N)c(C)c1	-6.06% (inactive)
C1CC2OC2CC1C1CO1 (stereo unspecified)	-1.42% (inactive)
CN(C)C(=O)Cl	0.247% (inactive)
CC(=O)NNc1ccccc1	-5.46% (inactive)
Cc1ccc(N=C=O)cc1N=C=O	9.73% (inactive)
O=C(Cl)OCc1ccccc1	-1.62% (inactive)
C=CC(=O)OC	14.1% (inactive)
CCN(CC)N=O	-1.82% (inactive)
OCC(Cl)CCl (stereo unspecified)	8.59% (inactive)
CC(C)CON=O	6.14% (inactive)
CC[N+](=O)[O-]	3% (inactive)
CC(C)(Cl)[N+](=O)[O-]	-0.937% (inactive)
C[N+](=O)[O-]	1.5% (inactive)
CC(C)OC(=O)Cc1ccccc1	-2.64% (inactive)
ClCC(Br)CBr (stereo unspecified)	-2.83% (inactive)

experiment: Cell Viability - LYMP2-014 (AID 983); settings: LYMP2-014 lymphoblastoid cells, viability qHTS; series mostly up to 92.2 µM; activity change, negative = cytotoxicity: at the top concentration;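 also: plate controls were DMSO only for no effect and 92 µM tetraoctylammonium bromide for full effect; nearly all actives have a fitted effect of over 50% in size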
Procedure, shortened: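 Human lymphoblastoid cells (2500/well) were pre-incubated 5 hr at 37 C, then exposed to compounds in complete medium for 24 hr at 37 C. Intracellular ATP was read by CellTiter-Glo luminescence after 30 min at room temperature; AC50 from Hill fits.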

SMILES	activity change, negative = cytotoxicity
CC(C#N)CCC#N (stereo unspecified)	-6.56% (inactive)
Nc1cc(Cl)ccc1Cl	-0.13% (inactive)
Nc1cccc(Cl)c1	1.47% (inactive)
ClCc1ccccc1	-2.35% (inactive)
CCC/C=N/O	-2.09% (inactive)
COc1c(C(C)(C)C)cc([N+](=O)[O-])c(C)c1[N+](=O)[O-]	6.94% (inactive)
O=S(=O)(Cl)c1ccccc1	1.01% (inactive)
C=CCOCC1CO1 (stereo unspecified)	7.16% (inactive)
c1ccoc1	4.48% (inactive)
Clc1ccccc1	-3.57% (inactive)
ClC(Cl)(Cl)C(Cl)(Cl)Cl	-5.49% (inactive)
CCOC(=O)C1OC1(C)c1ccccc1 (stereo unspecified)	-6.04% (inactive)
C/C=C/CC#N	-9.54% (inactive)
ClC(Cl)C(Cl)Cl	0.512% (inactive)
C=CCCl	2.49% (inactive)
Oc1c(Cl)cccc1Cl	0.0672% (inactive)
Brc1cccc(-c2ccccc2)c1	1.39% (inactive)
C=CCO	-10% (inactive)
OCCCCO	2.81% (inactive)
Nn1cnnc1	-6.77% (inactive)

SMILES	activity change, negative = cytotoxicity
BrCCc1ccccc1	-7.01% (inactive)
Cc1ccccc1[N+](=O)[O-]	0.594% (inactive)
CCCCOC(=O)c1ccccc1N	-2.24% (inactive)
Clc1cc(Cl)c(Cl)c(Cl)c1	0.989% (inactive)
Cc1ccc(N)c(C)c1	0.0618% (inactive)
C1CC2OC2CC1C1CO1 (stereo unspecified)	-12.3% (inactive)
CN(C)C(=O)Cl	-7.16% (inactive)
CC(=O)NNc1ccccc1	-3.06% (inactive)
Cc1ccc(N=C=O)cc1N=C=O	-7.08% (inactive)
O=C(Cl)OCc1ccccc1	-7.61% (inactive)
C=CC(=O)OC	-3.28% (inactive)
CCN(CC)N=O	-0.759% (inactive)
OCC(Cl)CCl (stereo unspecified)	-3.73% (inactive)
CC(C)CON=O	1.93% (inactive)
CC[N+](=O)[O-]	-8.26% (inactive)
CC(C)(Cl)[N+](=O)[O-]	3.8% (inactive)
C[N+](=O)[O-]	-4.88% (inactive)
CC(C)OC(=O)Cc1ccccc1	1.57% (inactive)
ClCC(Br)CBr (stereo unspecified)	2.02% (inactive)

experiment: Cell Viability - LYMP2-016 (AID 984); settings: LYMP2-016 lymphoblastoid cell viability, qHTS; series mostly up to 92.2 µM; activity change, negative = cytotoxicity: at the top concentration; also: % is scaled to controls: 0 for no effect and ±100 for the full control effect; nearly all actives have a fitted effect of over 55% in size
Procedure, shortened: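 Cells were seeded at 2500 per well and rested 5 hr before a 24 hr compound exposure at 37 C. Viability was then gauged as cellular ATP by luciferase luminescence, with AC50 values fitted to the Hill equation.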

SMILES	activity change, negative = cytotoxicity
CC(C#N)CCC#N (stereo unspecified)	2.83% (inactive)
Nc1cc(Cl)ccc1Cl	-2.8% (inactive)
Nc1cccc(Cl)c1	-11% (inactive)
ClCc1ccccc1	0.845% (inactive)
CCC/C=N/O	-8.21% (inactive)
COc1c(C(C)(C)C)cc([N+](=O)[O-])c(C)c1[N+](=O)[O-]	-2.79% (inactive)
O=S(=O)(Cl)c1ccccc1	-5.43% (inactive)
C=CCOCC1CO1 (stereo unspecified)	-8.55% (inactive)
c1ccoc1	-5.19% (inactive)
Clc1ccccc1	-5% (inactive)
ClC(Cl)(Cl)C(Cl)(Cl)Cl	-2.49% (inactive)
CCOC(=O)C1OC1(C)c1ccccc1 (stereo unspecified)	-1.85% (inactive)
C/C=C/CC#N	-2.08% (inactive)
ClC(Cl)C(Cl)Cl	-7.04% (inactive)
C=CCCl	-8.89% (inactive)
Oc1c(Cl)cccc1Cl	-4.47% (inactive)
Brc1cccc(-c2ccccc2)c1	-3.02% (inactive)
C=CCO	-9.98% (inactive)
OCCCCO	-4.86% (inactive)
Nn1cnnc1	3.12% (inactive)

SMILES	activity change, negative = cytotoxicity
BrCCc1ccccc1	-9.24% (inactive)
Cc1ccccc1[N+](=O)[O-]	1.48% (inactive)
CCCCOC(=O)c1ccccc1N	-0.263% (inactive)
Clc1cc(Cl)c(Cl)c(Cl)c1	-4.38% (inactive)
Cc1ccc(N)c(C)c1	-2.76% (inactive)
C1CC2OC2CC1C1CO1 (stereo unspecified)	2.88% (inactive)
CN(C)C(=O)Cl	-12% (inactive)
CC(=O)NNc1ccccc1	-0.415% (inactive)
Cc1ccc(N=C=O)cc1N=C=O	-3.05% (inactive)
O=C(Cl)OCc1ccccc1	1.64% (inactive)
C=CC(=O)OC	-3.32% (inactive)
CCN(CC)N=O	-2.6% (inactive)
OCC(Cl)CCl (stereo unspecified)	-1.72% (inactive)
CC(C)CON=O	0.583% (inactive)
CC[N+](=O)[O-]	-6.28% (inactive)
CC(C)(Cl)[N+](=O)[O-]	-2.09% (inactive)
C[N+](=O)[O-]	-10.8% (inactive)
CC(C)OC(=O)Cc1ccccc1	-1.85% (inactive)
ClCC(Br)CBr (stereo unspecified)	1.73% (inactive)

experiment: Cell Viability - LYMP2-018 (AID 985); settings: LYMP2-018 lymphoblastoid cells, viability (qHTS); series mostly up to 92.2 µM; activity change, negative = cytotoxicity: at the top concentration;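 also: plate controls were DMSO only for no effect and tetraoctylammonium bromide at 92 µM for full effect; nearly all actives have a fitted effect of over 50% in size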
Procedure, shortened: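 Human lymphoblastoid cells (2500/well) were pre-incubated 5 hr at 37 C, then exposed to compounds for 24 hr at 37 C in complete medium. Viability was read as intracellular ATP by CellTiter-Glo luminescence; AC50 values came from Hill-equation fits.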

SMILES	activity change, negative = cytotoxicity
CC(C#N)CCC#N (stereo unspecified)	-8.4% (inactive)
Nc1cc(Cl)ccc1Cl	-9.35% (inactive)
Nc1cccc(Cl)c1	-13.3% (inactive)
ClCc1ccccc1	-1.31% (inactive)
CCC/C=N/O	-21.4% (inactive)
COc1c(C(C)(C)C)cc([N+](=O)[O-])c(C)c1[N+](=O)[O-]	1.15% (inactive)
O=S(=O)(Cl)c1ccccc1	-12.5% (inactive)
C=CCOCC1CO1 (stereo unspecified)	10.5% (inactive)
c1ccoc1	-4.6% (inactive)
Clc1ccccc1	-7.06% (inactive)
ClC(Cl)(Cl)C(Cl)(Cl)Cl	1.86% (inactive)
CCOC(=O)C1OC1(C)c1ccccc1 (stereo unspecified)	-4.42% (inactive)
C/C=C/CC#N	-6.69% (inactive)
ClC(Cl)C(Cl)Cl	-10.1% (inactive)
C=CCCl	-15.9% (inactive)
Oc1c(Cl)cccc1Cl	0.307% (inactive)
Brc1cccc(-c2ccccc2)c1	-4.33% (inactive)
C=CCO	-15.9% (inactive)
OCCCCO	-3.22% (inactive)
Nn1cnnc1	-9.9% (inactive)

SMILES	activity change, negative = cytotoxicity
BrCCc1ccccc1	-10.9% (inactive)
Cc1ccccc1[N+](=O)[O-]	-3.24% (inactive)
CCCCOC(=O)c1ccccc1N	-4.41% (inactive)
Clc1cc(Cl)c(Cl)c(Cl)c1	-13% (inactive)
Cc1ccc(N)c(C)c1	-5.51% (inactive)
C1CC2OC2CC1C1CO1 (stereo unspecified)	-5.95% (inactive)
CN(C)C(=O)Cl	-4.62% (inactive)
CC(=O)NNc1ccccc1	-4.14% (inactive)
Cc1ccc(N=C=O)cc1N=C=O	-16.8% (inactive)
O=C(Cl)OCc1ccccc1	-11.2% (inactive)
C=CC(=O)OC	-8.28% (inactive)
CCN(CC)N=O	0.206% (inactive)
OCC(Cl)CCl (stereo unspecified)	-7.57% (inactive)
CC(C)CON=O	-7.17% (inactive)
CC[N+](=O)[O-]	-4.64% (inactive)
CC(C)(Cl)[N+](=O)[O-]	-10.2% (inactive)
C[N+](=O)[O-]	-17.2% (inactive)
CC(C)OC(=O)Cc1ccccc1	-3.24% (inactive)
ClCC(Br)CBr (stereo unspecified)	0.0485% (inactive)
